Assay results published in PubChem BioAssay (Tox21).
Results filed as inconclusive are left out. Activity calls are given as the source filed them. Unless noted, calls come from the whole dose curve; as a rule, active = well fitted curve in the direction sought with a large enough effect in the repeat runs; inconclusive = weak or mixed curves; inactive = no such curve, though single readings can be large; an effect the other way counts as inactive or inconclusive.

Legend:
[1] = qHTS assay to identify small molecule antagonists of the peroxisome proliferator-activated receptor delta (PPARd) signaling pathway - cell viability counter screen (AID 743213); note: nearly all actives have a fitted effect of over 50% in size
Procedure, shortened: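 HEK293H cells with the PPARd UAS-bla reporter, co-treated 17 h at 37 C with compounds and L165041 (300 nM final), were lysed with CellTiter-Glo. Luminescence indicated viable cell content.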

[2] = molecular target: Bile acid receptor (Homo sapiens) (UniProt Q96RI1); assay: qHTS assay to identify small molecule antagonists of the farnesoid-X-receptor (FXR) signaling pathway (AID 743217; active = well fitted inhibition curve with a large enough effect in the signal ratio in the repeat runs, not every such curve was filed as active; the % refers to the signal ratio)
Procedure, shortened: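 Beta-lactamase reporter under UAS control in HEK 293T cells; compound exposure 16 h at 37 °C in the presence of chenodeoxycholic acid (50 uM final); signal from B/G FRET substrate after 2 h at room temperature.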

[3] = qHTS assay to identify small molecule agonists of the farnesoid-X-receptor (FXR) signaling pathway - cell viability counter screen (AID 743218); note: nearly all actives have a fitted effect of over 45% in size
Procedure, shortened: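 In GeneBLAzer FXR-UAS-bla HEK 293T cells, compounds act for 16 h at 37 C. Cell viability is then scored in the reporter wells by CellTiter-Glo, 30 min at RT, luminescence.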

[4] = molecular target: Bile acid receptor (Homo sapiens) (UniProt Q96RI1); assay: qHTS assay to identify small molecule agonists of the farnesoid-X-receptor (FXR) signaling pathway (AID 743220; active = well fitted activation curve with a large enough effect in the signal ratio in the repeat runs, not every such curve was filed as active; the % refers to the signal ratio)
Procedure, shortened: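 Beta-lactamase reporter under UAS control in GeneBLAzer FXR HEK 293T cells (5000/well) measured with LiveBLAzer FRET substrate after 2 h at room temperature. Compound exposure lasted 16 h at 37C.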

[5] = qHTS assay to identify small molecule antagonists of the farnesoid-X-receptor (FXR) signaling pathway - cell viability counter screen (AID 743221; active = well fitted cell-killing curve with a large enough effect in the repeat runs, not every such curve was filed as active; note: nearly all actives have a fitted effect of over 50% in size)
Procedure, shortened: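 Compound effects on cell number were measured as CellTiter-Glo luminescence in HEK 293T cells expressing FXR-UAS-bla, after 16 h at 37 C with 50 uM CDCA (final).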

[6] = molecular target: Vitamin D3 receptor (Homo sapiens) (UniProt P11473); assay: qHTS assay to identify small molecule agonists of the vitamin D receptor (VDR) signaling pathway (AID 743222; calls by dose curve)
Procedure, shortened: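 Agonist activity measured in VDR-bla reporter cells. Exposure 16 h, 37C, 5% CO2; detection by B/G FRET substrate, 2 h RT.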

[7] = molecular target: Vitamin D3 receptor (Homo sapiens) (UniProt P11473); assay: qHTS assay to identify small molecule antagonists of the vitamin D receptor (VDR) signaling pathway (AID 743223; active = well fitted inhibition curve with a large enough effect in the signal ratio in the repeat runs, not every such curve was filed as active; the % refers to the signal ratio)
Procedure, shortened: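 Beta-lactamase activity in VDR-bla cells is measured by FRET substrate fluorescence (2 h, room temperature) after cells spend 16 h at 37C with test compound and 3 nM final 1alpha,25-dihydroxyvitamin D3.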

[8] = qHTS assay to identify small molecule agonists of the vitamin D receptor (VDR) signaling pathway - cell viability counter screen (AID 743224); note: series mostly up to about 63 µM; nearly all actives have a fitted effect of over 50% in size
Procedure, shortened: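 VDR-bla cell line, quantitative HTS format; 16 h compound incubation (37C, 5% CO2); ATP-based CellTiter-Glo luminescence measured in the reporter assay wells.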

[9] = molecular target: Peroxisome proliferator-activated receptor delta (Homo sapiens) (UniProt Q03181); assay: qHTS assay to identify small molecule antagonists of the peroxisome proliferator-activated receptor delta (PPARd) signaling pathway (AID 743215; active = well fitted inhibition curve with a large enough effect in the signal ratio in the repeat runs, not every such curve was filed as active; the % refers to the signal ratio;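 note: cells stimulated with agonist L165041 at 300 nM final during compound exposure; series mostly up to about 62 µM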)
Procedure, shortened: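 Antagonist-mode beta-lactamase reporter screen: HEK293H cells with UAS-bla under PPARd control, stimulated by 300 nM L165041 (final) alongside test compound for 17 h at 37 C, then FRET fluorescence after 2 h substrate incubation.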
% is set by controls: 0 for no effect and ±100 for the full control effect.

Vitamin D3 receptor (Homo sapiens), sequence (P11473 whole entry, looked up): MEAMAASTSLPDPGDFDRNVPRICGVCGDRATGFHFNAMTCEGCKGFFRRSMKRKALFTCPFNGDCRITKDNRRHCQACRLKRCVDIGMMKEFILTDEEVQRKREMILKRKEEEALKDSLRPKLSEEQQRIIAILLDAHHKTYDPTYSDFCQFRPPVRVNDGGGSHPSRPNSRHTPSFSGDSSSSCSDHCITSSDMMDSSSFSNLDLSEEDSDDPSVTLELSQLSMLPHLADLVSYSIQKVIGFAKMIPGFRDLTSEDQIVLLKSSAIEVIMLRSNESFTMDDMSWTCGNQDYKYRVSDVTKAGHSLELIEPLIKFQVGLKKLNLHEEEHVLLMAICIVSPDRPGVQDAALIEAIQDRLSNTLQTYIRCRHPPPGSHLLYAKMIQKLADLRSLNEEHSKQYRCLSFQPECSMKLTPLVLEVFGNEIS
Peroxisome proliferator-activated receptor delta (Homo sapiens), sequence (Q03181 whole entry, looked up): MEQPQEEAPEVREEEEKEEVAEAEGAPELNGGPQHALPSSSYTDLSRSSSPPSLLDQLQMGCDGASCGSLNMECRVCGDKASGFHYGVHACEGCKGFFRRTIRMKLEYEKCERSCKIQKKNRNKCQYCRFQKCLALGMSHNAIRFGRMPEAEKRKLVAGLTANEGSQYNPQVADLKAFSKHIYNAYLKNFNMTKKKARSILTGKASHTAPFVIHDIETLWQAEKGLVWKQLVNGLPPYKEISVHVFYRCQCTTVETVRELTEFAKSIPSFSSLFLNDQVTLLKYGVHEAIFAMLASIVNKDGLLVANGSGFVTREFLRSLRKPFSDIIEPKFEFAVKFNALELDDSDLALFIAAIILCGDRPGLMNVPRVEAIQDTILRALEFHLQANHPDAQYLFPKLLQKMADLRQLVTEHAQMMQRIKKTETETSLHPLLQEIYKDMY
Bile acid receptor (Homo sapiens), sequence (Q96RI1 whole entry, looked up): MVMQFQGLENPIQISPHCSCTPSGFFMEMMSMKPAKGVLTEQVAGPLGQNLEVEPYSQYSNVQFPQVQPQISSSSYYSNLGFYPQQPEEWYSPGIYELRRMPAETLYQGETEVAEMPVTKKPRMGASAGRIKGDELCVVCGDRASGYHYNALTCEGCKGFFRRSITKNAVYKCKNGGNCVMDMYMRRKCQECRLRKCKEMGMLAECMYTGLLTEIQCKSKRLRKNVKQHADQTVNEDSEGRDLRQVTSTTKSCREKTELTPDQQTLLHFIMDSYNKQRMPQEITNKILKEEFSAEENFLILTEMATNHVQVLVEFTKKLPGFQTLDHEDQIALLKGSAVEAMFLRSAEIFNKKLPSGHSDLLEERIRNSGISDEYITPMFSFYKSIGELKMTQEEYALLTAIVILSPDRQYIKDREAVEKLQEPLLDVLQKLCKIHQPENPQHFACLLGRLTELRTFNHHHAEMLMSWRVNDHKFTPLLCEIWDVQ

Cc1nc(C2CCCCC2)c(-c2ccc(S(N)(=O)=O)c(F)c2)o1
inactive: outcome [1] | outcome [2] | outcome [3] | outcome [4] | outcome [5] | outcome [6] | outcome [7] | outcome [8]

CNC(=O)Nc1ccc(Cl)c(Cl)c1
inactive: outcome [1] | outcome [2] | outcome [3] | outcome [4] | outcome [5]

Nc1ccn([C@@H]2O[C@H](CO)[C@@H](O)C2(F)F)c(=O)n1
inactive: outcome [1] | outcome [3] | outcome [4] | outcome [5] | outcome [6] | outcome [7] | outcome [8]

C=CC(C)(CCC=C(C)C)OC(=O)CC (centres undefined)
inactive: outcome [1] | outcome [2] | outcome [3] | outcome [4] | outcome [5] | outcome [6] | outcome [7] | outcome [8]

CCCCCCC1CCC(=O)O1 (centres undefined)
inactive: outcome [1] | outcome [9] | outcome [5] | outcome [6] | outcome [8]

CCCCCCCCCCCCSC
inactive: outcome [1] | outcome [3] | outcome [4] | outcome [5] | outcome [8]

CO[C@@]1(NC(=O)C(C(=O)O)c2ccc(O)cc2)C(=O)N2C(C(=O)O)=C(CSc3nnnn3C)CO[C@@H]21 (some centres undefined)
inactive: outcome [1] | outcome [9] | outcome [5] | outcome [7] | outcome [8]

Nc1c2c(nc3c1CCC3)CCCC2
inactive: outcome [1] | outcome [2] | outcome [3] | outcome [4] | outcome [5] | outcome [7] | outcome [8]

Cc1coc2ccccc2c1=O
inactive: outcome [1] | outcome [2] | outcome [3] | outcome [4] | outcome [5] | outcome [8]

C[C@H]1[C@H](NC(=O)/C(=N/OC(C)(C)C(=O)O)c2csc(N)n2)C(=O)N1S(=O)(=O)O (stereo in doubt)
inactive: outcome [1] | outcome [2] | outcome [3] | outcome [4] | outcome [5]

CCO[Si](OCC)(OCC)c1ccccc1
inactive: outcome [1] | outcome [3] | outcome [4] | outcome [5] | outcome [7] | outcome [8]

C[N+]1(C)[C@@H]2CC(OC(=O)[C@H](CO)c3ccccc3)C[C@H]1[C@@H]1O[C@@H]12 (some centres undefined)
inactive: outcome [1] | outcome [3] | outcome [5] | outcome [6] | outcome [7] | outcome [8]

Cc1ncc([C@@H](CCCCCCc2ccc3c(n2)NCCC3)CC(=O)O)cn1
inactive: outcome [1] | outcome [3] | outcome [4] | outcome [5] | outcome [6] | outcome [8]

CCCC[N+](C)(CCCC)CCCC
inactive: outcome [1] | outcome [9] | outcome [5]

c1ccc(Cc2ccccc2)cc1
inactive: outcome [1] | outcome [3] | outcome [4] | outcome [5] | outcome [8]

COc1c(N2CCNC(C)C2)c(F)cc2c(=O)c(C(=O)O)cn(C3CC3)c12 (centres undefined)
inactive: outcome [1] | outcome [2] | outcome [5] | outcome [8]

Cc1ccnc(NS(=O)(=O)c2ccc(N)cc2)n1
inactive: outcome [1] | outcome [2] | outcome [3] | outcome [4] | outcome [5] | outcome [6] | outcome [7] | outcome [8]

Cc1ccccc1N=C(N)N=C(N)N
inactive: outcome [1] | outcome [9] | outcome [5] | outcome [6] | outcome [8]

CCCCCCCCN1CCCC1=O
inactive: outcome [1] | outcome [2] | outcome [3] | outcome [4] | outcome [5] | outcome [6] | outcome [8]

CC(CO)(CO)[N+](=O)[O-]
inactive: outcome [1] | outcome [3] | outcome [4] | outcome [5] | outcome [6] | outcome [8]

CN1[C@@H]2CC[C@H]1CC(OC(=O)C(O)c1ccccc1)C2 (some centres undefined)
inactive: outcome [1] | outcome [3] | outcome [5] | outcome [6] | outcome [7] | outcome [8]

O=C(CO)[C@@H](O)[C@H](O)[C@@H](O)CO
inactive: outcome [1] | outcome [3] | outcome [5] | outcome [8]

CCCCCCCCCCCCCCC(=O)O
inactive: outcome [9] | outcome [3] | outcome [5] | outcome [7] | outcome [8]

O=[N+]([O-])c1cncn1CCN1CCOCC1
inactive: outcome [1] | outcome [3] | outcome [5] | outcome [7] | outcome [8]

CN(C)[C@@H]1C(=O)C(C(=O)NCN2CCCC2)=C(O)[C@@]2(O)C(=O)C3=C(O)c4c(O)cccc4[C@@](C)(O)C3C[C@@H]12 (some centres undefined)
inactive: outcome [1] | outcome [3] | outcome [5] | outcome [6] | outcome [8]

CCCc1ncc(C[n+]2ccccc2C)c(N)n1
inactive: outcome [2] | outcome [3] | outcome [4] | outcome [5] | outcome [7] | outcome [8]

CC(C)(CCC(=O)O)C(=O)O
inactive: outcome [1] | outcome [3] | outcome [5] | outcome [6] | outcome [7] | outcome [8]

CCN[C@@H]1C[C@H](N)[C@@H](OC2OC(CN)=CCC2N)[C@H](O)[C@H]1O[C@H]1OC[C@](C)(O)[C@H](NC)[C@H]1O (some centres undefined)
inactive: viability change, negative = cytotoxic [1] 8.69% [at 0.575 µM] | viability change, negative = cytotoxic [3] 10.1% [at 0.55 µM] | activity change, negative = cytotoxicity [5] 2.76% [at 0.55 µM] | activation [6] 11.5% [at 0.554 µM] | activity change, negative = inhibition [7] 9.37% [at 0.628 µM] | activity change, negative = cytotoxicity [8] 0.0384% [at 0.55 µM]

C[C@@H]1CCC[C@H](C)N1
inactive: outcome [1] | outcome [3] | outcome [5] | outcome [7] | outcome [8]

CN(C)CCCCCCN(C)C
inactive: outcome [3] | outcome [4] | outcome [5] | outcome [6] | outcome [7] | outcome [8]

C=C[Si](OC(C)=O)(OC(C)=O)OC(C)=O
inactive: outcome [3] | outcome [5]

Cc1ncc(COP(=O)(O)O)c(C=O)c1O
inactive: outcome [1] | outcome [3] | outcome [5] | outcome [8]

CCCCCCCCCCOc1cc2c(=O)c(C(=O)OCC)c[nH]c2cc1OCC
inactive: ratio activity, negative = inhibition [9] 0.26% [at 6.26 µM] | viability change, negative = cytotoxic [3] 4.21% [at 5.95 µM] | activity change, negative = cytotoxicity [5] 5.04% [at 5.95 µM]

CC(C)[C@H]1CC[C@@H](C)CC1=O
inactive: outcome [1] | outcome [3] | outcome [5] | outcome [8]

C=COCC1CCC(COC=C)CC1 (centres undefined)
inactive: outcome [1] | outcome [3] | outcome [5] | outcome [8]

CN1CC(=O)N/C1=N/C(=O)Nc1cccc(Cl)c1
inactive: outcome [1] | outcome [3] | outcome [5] | outcome [6] | outcome [7] | outcome [8]

C[N+](C)(C)CCCCCCCCCC[N+](C)(C)C
inactive: outcome [1] | outcome [3] | outcome [5] | outcome [6] | outcome [7] | outcome [8]

CCC(C)(CN(C)C)OC(=O)c1ccccc1 (centres undefined)
inactive: outcome [1] | outcome [5] | outcome [6] | outcome [8]

COc1cc2c(cc1OC)-c1cc3ccc(OC)c(OC)c3c[n+]1CC2
inactive: outcome [3] | outcome [5] | outcome [6] | outcome [8]

CCC(C(=O)NC(=O)NC(C)=O)c1ccccc1 (centres undefined)
inactive: outcome [1] | outcome [3] | outcome [5] | outcome [8]

CC(C(=O)O)c1cccc(Oc2ccccc2)c1 (centres undefined)
inactive: outcome [1] | outcome [3] | outcome [5] | outcome [6] | outcome [7] | outcome [8]

O=S(=O)(O)c1cccc(S(=O)(=O)O)c1
inactive: outcome [3] | outcome [5] | outcome [7]

COc1cc(-c2ccc(=O)[nH]n2)ccc1OC(F)F
inactive: outcome [1] | outcome [4] | outcome [5] | outcome [8]

O=[N+]([O-])c1ccc(/C=N\O)o1
inactive: outcome [3] | outcome [5] | outcome [6] | outcome [8]

Cc1c(N)c(=O)n(-c2ccccc2)n1C
inactive: outcome [1] | outcome [3] | outcome [5] | outcome [6] | outcome [8]

CC1OC1C1CCC2(C)OC2C1 (centres undefined)
inactive: outcome [1] | outcome [3] | outcome [5] | outcome [6] | outcome [8]

CCCCCC(=O)OCCc1ccccc1
inactive: outcome [1] | outcome [3] | outcome [5] | outcome [8]

CC1(C)OC[C@@H](COC(=O)CCc2ccc(OC[C@@H](O)CNCCNC(=O)N3CCOCC3)cc2)O1
inactive: outcome [1] | outcome [3] | outcome [5] | outcome [6] | outcome [8]

O=CN(CCO)CCO
inactive: outcome [9] | outcome [3] | outcome [5] | outcome [6] | outcome [7] | outcome [8]

C1CCC2=NCCCN2CC1
inactive: outcome [1] | outcome [3] | outcome [5] | outcome [6] | outcome [7] | outcome [8]

CNCC(O)c1ccc(O)c(O)c1 (centres undefined)
inactive: outcome [3] | outcome [5] | outcome [6]

Cc1ccc(C(=O)c2ccc(CC(=O)O)n2C)cc1
inactive: outcome [3] | outcome [5] | outcome [7] | outcome [8]

COc1cccc(OC)c1C(=O)N[C@@H]1C(=O)N2[C@@H]1SC(C)(C)[C@@H]2C(=O)O
inactive: outcome [1] | outcome [3] | outcome [5] | outcome [6] | outcome [7] | outcome [8]

C[N+]12CCC(CC1)C(OC(=O)C(O)(c1ccccc1)c1ccccc1)C2 (centres undefined)
inactive: outcome [2] | outcome [3] | outcome [5] | outcome [6] | outcome [8]

Nc1ccccn1
inactive: outcome [1] | outcome [3] | outcome [5] | outcome [6] | outcome [7] | outcome [8]

O=C(CO)[C@@H](O)[C@H](O)[C@H](O)CO
inactive: outcome [5] | outcome [8]

O=C(O)CCCC[P+](c1ccccc1)(c1ccccc1)c1ccccc1
inactive: outcome [1] | outcome [3] | outcome [5] | outcome [6] | outcome [8]

NCCCC(N)(C(=O)O)C(F)F (centres undefined)
inactive: outcome [1] | outcome [3] | outcome [5] | outcome [7]

CC(C)C1CCC(O)CC1 (centres undefined)
inactive: outcome [1] | outcome [5] | outcome [6] | outcome [7]
